# PfM18AAP inh: blocks P. falciparum M18 aspartyl aminopeptidase; recombinant PfM18AAP, H-Glu-NHMec fluorogenic cleavage; inhibition, % at 7.35 µM; AID 1822; 1.2% of 290,000 active;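 active means inhibition above the campaign mean inhibition over all tested compounds plus 3 SD, cut at about 28% in these data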;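 further: 0% = plate median of test compound wells and 100% = 2 mM ZnCl2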
# PLC-gamma1 inh: blocks human PLC-gamma1 enzyme activity; inhibition, % at 12.2 µM; P19174; AID 720700; 0.84% of 370,000 active; purified PLC-gamma1, fluorogenic substrate, fluorescence; in the data active means inhibition above about 9.5%
# Rce1 inhib: yeast Ras-converting enzyme inhibition | Q03530 | yeast membranes, quenched prenylated peptide cleavage fluorescence | calls only | 0.27% of 290,000 active;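 active means fall in fluorescence gain of 50% or more versus controls, with final raw signal at or below 3038400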;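 further: plate controls were neutral control wells for no effect and wells lacking membranes for full effect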
# Target sequence (Q03530 whole entry, looked up): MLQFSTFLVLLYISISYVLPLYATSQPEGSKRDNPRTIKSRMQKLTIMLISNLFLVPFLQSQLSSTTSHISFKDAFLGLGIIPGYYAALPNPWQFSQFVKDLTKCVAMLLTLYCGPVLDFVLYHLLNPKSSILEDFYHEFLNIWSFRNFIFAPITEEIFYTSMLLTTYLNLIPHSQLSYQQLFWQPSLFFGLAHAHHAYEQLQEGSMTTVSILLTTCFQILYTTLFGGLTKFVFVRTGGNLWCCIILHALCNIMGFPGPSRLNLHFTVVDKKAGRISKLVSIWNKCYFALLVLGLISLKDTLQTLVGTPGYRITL
# PLCb3 inh: inhibitors of human phospholipase C beta3. 0.18% of 370,000 active. Q01970. AID 720704. inhibition, % at 12.2 µM. Purified PLC-beta3, fluorogenic substrate, fluorescence; in the data active means inhibition above about 11%;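 further: 0% = median of compound wells on plate and 100% = full blocker control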
# NPR1 activator: GC-A (human) enzyme activation; P16066; HEK293 GC-A cells, cGMP TR-FRET, EC30 ANP; 0% at EC30 ANP, 100% saturating ANP; AID 1671463; 0.14% of 370,000 active; activation, % at 10 µM; in the data active means activation above about 40%
# NPR2 activator: GC-B (human) receptor activation; HEK293-GC-B cells, CNP EC30, cGMP TR-FRET; 0% at EC30 CNP, 100% saturating CNP; AID 1920062; P20594; 0.11% of 370,000 active; activation, % at 10 µM;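 active means activation at 10 µM reaching about 35% in either raw or pattern-adjusted values, limit read from the data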
# Starred values were filed as active, the others as inactive; i = inactive; / = no result shown; + = active, no number. In the library only some 2.2% were active in any assay of this set; here they are far more common.
SMILES,PfM18AAP inh,PLC-gamma1 inh,Rce1 inhib,PLCb3 inh,NPR1 activator,NPR2 activator
Nn1c(SCC(=O)Nc2ccccc2-c2ccccc2)nnc1-c1cc(-c2ccccc2)n[nH]1,/,-2,/,2,1,-4
Cc1[nH][nH]c(=O)c1C(c1ccc(O)c([N+](=O)[O-])c1)c1c(C)[nH][nH]c1=O,31*,-1,i,1,1,-2
CCOC(=O)CC[C@@H]1CC[C@]2(CCCN(Cc3cccs3)C2)O1,/,2,/,2,3,7
NNc1nc2ccccc2nc1C(F)(F)F,-8,-38,i,-44,3,0
CC(NCc1ccco1)C(=O)N1CCN(Cc2ccccc2F)CC1 (stereo not given),/,-7,/,-5,4,-2
COc1cccc(C(CC2=CCCCC2)NC(=O)C(F)(F)F)c1 (stereo not given),/,2,/,0,-3,-6
Cc1ccc(/C=N/NC(=O)c2nnn(-c3nonc3N)c2C(C)C)o1,2,-1,+,-9,5,2
CCCCNC(=O)C[C@H]1C[C@@]2(C(=O)OC)C(=C[C@H](C3CCCC3)O[C@@H]2C)N(CCC2=CCCCC2)C1=O,/,-1,/,-3,-1,-2
O=C1C=CC(=O)N1CCCCCCCCCCN1C(=O)C=CC1=O,/,-7,/,-9,30,44*
Cc1[nH][nH]c(=O)c1C(c1ccc(O)c(Br)c1)c1c(C)[nH][nH]c1=O,28,-1,i,-3,4,-3
COc1cccc(CN2CCc3[nH]c(=S)[nH]c(=O)c3C2)c1,30*,0,i,-2,-3,3
COc1ccc(CN2CCC(CNC(=O)NC3CCCC3)CC2)cc1,/,3,/,0,1,5
O=C(/C(=C/c1ccccc1)n1cncn1)c1ccc(Cl)cc1Cl,54*,3,i,3,-6,-12
CC(=O)Nc1nc2c(C)c(Cl)ccc2s1,-8,0,i,-2,49*,-3
Cc1ccc(/C=[N+](\[O-])c2ccc(N(C)C)cc2)c2nsnc12,31*,1,i,-3,-22,-36
O=[N+]([O-])c1ccc(NN=Cc2cccc3ccccc23)cc1,/,-2,/,-8,-4,-3
COc1ccc(CCNC(=O)c2ccc3c(c2)ncn3C2CCCCC2)cc1,/,2,/,0,1,-7
COC(=O)C1CN(C(=O)OC(C)(C)C)C2=C1C(=O)CC(C)(C(=O)OC(C)(C)C)C2 (stereo not given),/,0,/,-1,-4,1
NC(=O)c1cccc(-c2coc3c(C(=O)NCc4ccccc4)cccc23)c1,/,-1,/,-4,21,37*
Cc1c(O)ccc(C(=O)CN2CCN(c3ccccc3F)CC2)c1O,6,/,i,/,/,/
CCCCn1c(NS(=O)(=O)c2ccccc2)c(S(=O)(=O)c2ccc(C)cc2)c2nc3ccccc3nc21,12,17*,i,-20,5,2
COc1ccccc1N1CSC2=C(C#N)C(c3ccc(SC)cc3)CC(=O)N2C1 (stereo not given),30*,-17,i,-20,-1,-1
Cc1noc(C)c1COc1ccc(C(=O)OCc2nnc(-c3ccc(Cl)cc3)o2)cc1,-8,12*,i,-1,-4,-1
CCCCCCCCN1CCS(=O)(=O)N(Cc2ccc(Cl)cc2)C(C(=O)OC)C1 (stereo not given),/,-1,/,-1,-3,-6
CCOC(=O)N1CCN(C(=O)C[C@H]2C[C@@]3(C(=O)OC)C(=C[C@H](C(C)(C)C)O[C@@H]3C)N(Cc3ccc4c(c3)OCO4)C2=O)CC1,/,2,/,5,-4,1
SMILES,PfM18AAP inh,PLC-gamma1 inh,Rce1 inhib,PLCb3 inh,NPR1 activator,NPR2 activator
Cc1c(Cl)c([N+](=O)[O-])nn1CC(=O)N1CCCc2ccccc21,-1,-2,+,1,5,9
Nc1c(C(=O)c2ccccc2)sc2snc(SCC(=O)c3ccccc3)c12,31*,-25,i,-26,3,5
O=C(O)CCCCCn1c(SCC(=O)c2ccc(O)c(O)c2)nc2ccsc2c1=O,47*,11*,i,3,-2,-4
Cc1ccc([N+](=O)[O-])cc1N(CC(=O)Nc1ccc(S(=O)(=O)Nc2cccc(C(F)(F)F)c2)cc1)S(C)(=O)=O,-2,9.9*,i,2,-1,0
O=C(NNc1ccc([N+](=O)[O-])cc1)C1C2CCCCC21 (stereo not given),59*,-2,i,0,-1,0
CC1CCc2c(sc3nc(CSc4ncn[nH]4)[nH]c(=O)c23)C1 (stereo not given),56*,-2,i,-1,-1,-1
COc1ccccc1-c1cc(C(F)(F)F)n2ncc(S(=O)(=O)c3ccccc3)c2n1,5,-67,+,-95,8,7
CCS(=O)(=O)c1ncc(Cl)c(C(=O)Nc2ccc(S(=O)(=O)N3CCC(C)CC3)cc2)n1,-57,-5,i,-11,41*,31
N#Cc1ccc(-c2cccnc2)nc1SCc1ccc(Cl)cc1Cl,-10,8,i,1,35,42*
CCC(C)Sc1cc(-c2nc3ccc(Cl)cn3c2NC2CCCCC2)ccc1OC (stereo not given),/,-105,/,-178,40,29
COC(=O)CN(c1ccccc1)S(=O)(=O)c1ccccc1,1,0,i,-4,2,5
CC(=O)Nc1ccc(Nc2c3c4c(cccc4n(C)c2=O)C(=O)c2ccccc2-3)cc1,4,-38,i,-46,28,38*
O=[N+]([O-])c1ccc(NC2CCN(Cc3ccccc3)CC2)c([N+](=O)[O-])c1,4,4,i,5,-2,3
CCOC(=O)NNC(=O)C12CC3CC(CC(C3)C1)C2,0,1,i,-2,6,1
NC(=O)/C(=C\c1ccco1)NC(=O)c1ccco1,/,-28,/,-47,0,-4
CCCCCCCCN1C(=O)[C@@H](CC(=O)NCCCOCCCC)C[C@@]2(C(=O)OC)C1=C[C@H](COCc1ccccc1)O[C@@H]2C,/,-5,/,-1,-9,-2
Oc1ccccc1/C=N/n1c(COc2ccccc2)n[nH]c1=S,28*,-3,i,-10,-1,-11
CCC[C@@H](CN1CCC[C@H]1CN1C(N)=NC[C@H]1CC(C)C)N1C[C@@H](Cc2ccccc2)N(CCc2ccc(Cl)c(Cl)c2)C1=N,/,6,/,12*,1,2
C=CCNC(=O)CN(C(=O)c1ccncn1)c1cccc(Br)c1,/,0,/,2,-3,-10
Cn1c(=O)cc(OCCCC(=O)Nc2cc(C(F)(F)F)ccn2)c2ccccc21,/,2,/,0,-4,-11
